The values that follow come from PubChem BioAssay (NCI).

The panel holds about 83,000 compounds, 20% with a hit somewhere; the sample as a whole holds those more often.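 In brief: 96-well plates, 48 h treatment, single concentration, percent growth endpoint.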 Unmarked numbers belong to inactive results. Calls of active or inactive are those of the source. The calls were made as follows: active = growth percent below 10; inactive = the rest.

Among the test systems are NCI-H23 lung; NCI-H226 lung; NCI-H322M lung; HOP-62 NSCLC; NCI-H460 lung; HOP-92 NSCLC; NCI-H522 lung; A549/ATCC NSCLC; 786-0 renal; COLO 205 colon; DU-145 prostate; K-562 leukemia; MALME-3M melanoma; MDA-MB-231 breast; RXF 393 renal; SF-268 CNS; SF-295 CNS; SF-539 CNS; UACC-257 melanoma; M14 melanoma.
Holding throughout (assay): NCI-60 one-dose screen, 48 h (100 = growth as untreated, 0 = no growth, -100 = all killed)
Conditions in all cases: 10 µM unless noted

On to `O=[N+]([O-])c1ccccc1Nc1ccc2ccccc2c1`, for which the growth with NCI-H23 lung was 97.7%; in the experiment on NCI-H226 lung it was 97.1%; in the experiment on NCI-H322M lung it was 108%; with HOP-62 NSCLC, 82.7%; in the experiment on NCI-H460 lung, 84.4%; in the experiment on HOP-92 NSCLC it was 82.9%. The growth in the experiment with NCI-H522 lung is 87.8%; in the experiment with A549/ATCC NSCLC it was 47.8%; in the experiment with 786-0 renal, 83.5%; with COLO 205 colon, 72.5%; with DU-145 prostate, 107%; in the experiment on K-562 leukemia, 84.8%. The growth is 106% in the experiment on MALME-3M melanoma; 91.9% in the experiment with MDA-MB-231 breast; 133% in the experiment with RXF 393 renal; 95.5% in the experiment with SF-268 CNS; 98.3% with SF-295 CNS; 97% with SF-539 CNS. Moreover, the growth in the experiment with UACC-257 melanoma is 92.8%; with M14 melanoma, 91.3%.

In the case of `ClC(Cl)c1nc(-c2ccccc2)n2nc(-c3ccccc3)cc2n1`, the growth in the experiment on NCI-H23 lung was -17.6% (active); with NCI-H226 lung, 86.9%; with NCI-H322M lung, -41.7% (active); in the experiment on HOP-62 NSCLC it was -3.61% (active); in the experiment with NCI-H460 lung it was -58.2% (active); with HOP-92 NSCLC, 3.98% (active). For the same compound, the growth in the experiment on NCI-H522 lung was 29.9%; in the experiment on A549/ATCC NSCLC, -16.2% (active); in the experiment on 786-0 renal, 42.9%; with COLO 205 colon, -40.3% (active); in the experiment on DU-145 prostate, -12% (active); in the experiment with K-562 leukemia it was 31.2%. In addition, the growth is 55.9% in the experiment on MALME-3M melanoma; 2.2% (active) in the experiment with MDA-MB-231 breast; -68% (active) in the experiment on RXF 393 renal; 11.9% with SF-268 CNS; -13.1% (active) with SF-295 CNS; 0.564% (active) in the experiment with SF-539 CNS. Moreover, the growth was 33.9% in the experiment with UACC-257 melanoma and 32.3% in the experiment with M14 melanoma.

For `COC(=O)Cn1c2c(c3c(OC)cccc31)C(=O)c1ccccc1-2`, the growth in the experiment with NCI-H23 lung is 91.2%; in the experiment with NCI-H226 lung, 91.4%; in the experiment with NCI-H322M lung it was 113%; in the experiment with HOP-62 NSCLC it was 87%; with NCI-H460 lung, 112%; in the experiment with HOP-92 NSCLC it was 70.3%. Further, the growth is 101% in the experiment on NCI-H522 lung; 100% in the experiment on A549/ATCC NSCLC; 86.6% with 786-0 renal; 104% with COLO 205 colon; 104% with DU-145 prostate; 91.7% in the experiment with K-562 leukemia. The growth in the experiment with MALME-3M melanoma was 95.5%; in the experiment on MDA-MB-231 breast, 98.5%; with RXF 393 renal it was 114%; in the experiment with SF-268 CNS, 97%; in the experiment on SF-295 CNS it was 107%; in the experiment with SF-539 CNS, 101%. Further, the values for the growth with UACC-257 melanoma and with M14 melanoma were 101% and 103%, respectively.

Turning to `CCOC(=O)/C=C1\S/C(=N\Nc2cc(=O)[nH]c3ccc(Br)cc23)N(c2ccccc2)C1=O`, the growth in the experiment on NCI-H23 lung is 88.1%; with NCI-H226 lung, 84.1%; in the experiment with NCI-H322M lung it was 90.5%; in the experiment with HOP-62 NSCLC it was 91.2%; in the experiment with NCI-H460 lung, 95.9%; in the experiment on HOP-92 NSCLC it was 81.5%. Besides, the growth with NCI-H522 lung was 31.4%; in the experiment with A549/ATCC NSCLC, 103%; in the experiment with 786-0 renal, 86%; in the experiment with COLO 205 colon, 46.6%; in the experiment on DU-145 prostate it was 85.2%; in the experiment on K-562 leukemia it was 13.4%. Besides, the growth is 82% in the experiment with MALME-3M melanoma; 86.2% with MDA-MB-231 breast; 35.2% with RXF 393 renal; 85.6% in the experiment on SF-268 CNS; 100% with SF-295 CNS; 80.8% in the experiment on SF-539 CNS. Further, the results for the growth with UACC-257 melanoma and in the experiment with M14 melanoma were 89.9% and 89.5%, respectively.

In the case of `c1cc(OCCN2CCCC2)ccc1CNc1ccc2nc(CCC3CCCCC3)[nH]c2c1`, the growth with NCI-H23 lung is 81.9%; in the experiment with NCI-H226 lung, 51.3%; with NCI-H322M lung, 78.2%; in the experiment with HOP-62 NSCLC, 57.8%; in the experiment with NCI-H460 lung it was 52.6%; with HOP-92 NSCLC it was 25.3%. Further, the growth with NCI-H522 lung was 63.2%; in the experiment with A549/ATCC NSCLC it was 50.2%; with 786-0 renal, -60.1% (active); in the experiment with COLO 205 colon, -73.9% (active); in the experiment on DU-145 prostate it was 65.2%; in the experiment with K-562 leukemia it was -11.7% (active). Besides, the growth was -83.7% (active) in the experiment on MALME-3M melanoma; 11.2% in the experiment with MDA-MB-231 breast; 42.2% in the experiment on RXF 393 renal; 58.3% with SF-268 CNS; -30% (active) with SF-295 CNS; -72.4% (active) in the experiment on SF-539 CNS. The growth in the experiment with UACC-257 melanoma is -77.8% (active); in the experiment on M14 melanoma, -86.9% (active).

For the compound `CC(C)n1c2ccc(Br)cc2c2c3c(c4c5ccccc5ccc4c21)C(=O)NC3=O`, the growth with NCI-H23 lung was 93.7%; with NCI-H226 lung, 95.5%; with NCI-H322M lung, 70.9%; with HOP-62 NSCLC it was 94.6%; with NCI-H460 lung it was 89.9%; in the experiment with HOP-92 NSCLC, 117%. The growth in the experiment on NCI-H522 lung is 71.9%; with A549/ATCC NSCLC, 98.3%; in the experiment with 786-0 renal, 101%; with COLO 205 colon, 101%; in the experiment with DU-145 prostate, 84.2%; in the experiment with K-562 leukemia, 76.4%. Besides, the growth with MALME-3M melanoma is 105%; with MDA-MB-231 breast, 110%; in the experiment on RXF 393 renal, 98.5%; with SF-268 CNS, 88.7%; with SF-295 CNS, 101%; with SF-539 CNS, 91.5%. For the same compound, the growth is 113% with UACC-257 melanoma and 92.7% with M14 melanoma.

`O=C1OCC2=C1C(c1ccccc1)c1cc3c(cc1N2CCO)OCCO3` (stereo not given): the growth with NCI-H23 lung is 30.9%; with NCI-H226 lung it was 15.8%; with NCI-H322M lung, 48.7%; in the experiment with HOP-62 NSCLC it was 27.3%; with NCI-H460 lung, 5.36% (active); with HOP-92 NSCLC it was 44.5%. In addition, the growth in the experiment with NCI-H522 lung was -47.4% (active); in the experiment on A549/ATCC NSCLC it was 23.6%; in the experiment with 786-0 renal, 20.8%; with COLO 205 colon, -47.6% (active); in the experiment on DU-145 prostate, -9.9% (active); in the experiment on K-562 leukemia, 10.5%. Moreover, the growth in the experiment on MALME-3M melanoma is 67.1%; in the experiment on MDA-MB-231 breast, 14.2%; in the experiment on RXF 393 renal, 10.8%; in the experiment with SF-268 CNS it was 32.1%; with SF-295 CNS, 0.89% (active); in the experiment on SF-539 CNS, -22.7% (active). Further, the growth was 47.3% in the experiment with UACC-257 melanoma and -21.8% (active) with M14 melanoma.

For `C=C(C)[C@@H]1CC[C@]2(C)[C@H](C=CC3=C4C[C@@](C)(CO)CC[C@]4(C)CC[C@]32C)[C@@]1(C)CCCN`, the growth in the experiment with NCI-H23 lung is -37.1% (active); in the experiment on NCI-H226 lung, 90.8%; in the experiment with NCI-H322M lung, -14.3% (active); with HOP-62 NSCLC, -54.9% (active); in the experiment on NCI-H460 lung, -86.2% (active); with HOP-92 NSCLC, -52.9% (active). Besides, the growth in the experiment on NCI-H522 lung was -43.1% (active); with A549/ATCC NSCLC, -62.2% (active); in the experiment with 786-0 renal it was -97.3% (active); in the experiment on COLO 205 colon, -64.4% (active); in the experiment on DU-145 prostate, -72.7% (active); in the experiment with K-562 leukemia, 0.273% (active). For the same compound, the growth with MALME-3M melanoma was -45.2% (active); with MDA-MB-231 breast, -75.7% (active); with RXF 393 renal, -69.5% (active); in the experiment with SF-268 CNS it was -55.8% (active); in the experiment with SF-295 CNS, 73.3%; in the experiment with SF-539 CNS, -90% (active). Also, the results for the growth with UACC-257 melanoma and in the experiment on M14 melanoma were -60.4% (active) and -66.2% (active), respectively.
